This is a sample that favours compounds with a hit; in the whole collection about 3.5% have one here.
BoNT A protease – BoNT A light chain protease inhibition. 360,000 tested, 0.17% active. AID 588499. multiplex microsphere protease substrate cleavage, flow cytometry. inhibition, % at 10 µM
3CLpro inhibitor – SARS-CoV 3CLpro protease inhibition; P0C6X7; recombinant SARS-CoV 3CLpro, quenched FRET peptide cleavage; inhibition, % at 6 µM; 290,000 tested, 0.14% active; AID 1706; in the data active = inhibition above about 12%
BoNT-F LC inh – BoNT F light chain protease inhibition; inhibition, % at 10 µM; 360,000 tested, 0.22% active; Multiplex microsphere protease cleavage assay, flow cytometry; in the data active = inhibition above about 35%, passing the limit was not always enough; inconclusive = no clear call, values can overlap the other calls
Bead autofluor – flagged as autofluorescent in microsphere protease counterscreen. compound autofluorescence counterscreen, microsphere flow cytometry; active compounds read high. AID 624483. 360,000 tested, 3.1% active. fluorescence intensity (test concentration not listed); in the data active = fluorescence intensity above about 16000; inconclusive = no clear call, values can overlap the other calls
Anthrax LF inh2 – blocks Bacillus anthracis lethal factor protease. inhibition, % at 10 µM. multiplex microsphere protease cleavage assay, LF. AID 588501. 360,000 tested, 0.12% active
Target sequence (P15917 whole entry, looked up): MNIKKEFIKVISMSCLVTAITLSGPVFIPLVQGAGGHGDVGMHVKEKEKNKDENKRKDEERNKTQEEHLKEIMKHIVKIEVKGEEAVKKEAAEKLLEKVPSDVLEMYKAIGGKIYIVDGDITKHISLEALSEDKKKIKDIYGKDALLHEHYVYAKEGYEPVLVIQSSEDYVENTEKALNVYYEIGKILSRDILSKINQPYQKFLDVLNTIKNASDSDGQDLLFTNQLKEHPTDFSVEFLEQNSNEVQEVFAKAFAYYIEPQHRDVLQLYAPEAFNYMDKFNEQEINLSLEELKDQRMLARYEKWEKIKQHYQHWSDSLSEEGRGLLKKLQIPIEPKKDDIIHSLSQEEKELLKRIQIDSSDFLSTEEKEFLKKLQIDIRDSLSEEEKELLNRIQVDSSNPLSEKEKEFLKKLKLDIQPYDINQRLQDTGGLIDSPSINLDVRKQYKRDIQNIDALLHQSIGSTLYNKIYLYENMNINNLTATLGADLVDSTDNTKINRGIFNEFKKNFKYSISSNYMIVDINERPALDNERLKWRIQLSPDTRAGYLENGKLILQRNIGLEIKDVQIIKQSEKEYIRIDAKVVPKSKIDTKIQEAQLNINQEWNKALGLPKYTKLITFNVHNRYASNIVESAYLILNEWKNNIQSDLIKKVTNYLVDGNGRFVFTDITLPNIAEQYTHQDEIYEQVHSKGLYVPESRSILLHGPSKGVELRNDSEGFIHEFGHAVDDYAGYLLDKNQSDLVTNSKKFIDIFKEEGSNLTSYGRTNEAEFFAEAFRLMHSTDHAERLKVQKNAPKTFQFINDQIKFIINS
Large screens that a line does not name were inactive. Cut-off read from the data, not from the text of the source, unless noted: active = inhibition above about 30%; inconclusive = no clear call, values can overlap the other calls; inactive = below that.

CCOC(=O)CSc1nc2sc3c(c2c(=O)n1C1CCCCC1)CCN(C)C3	BoNT A protease 74, Anthrax LF inh2 49
CCOC(=O)NC(Nc1sc2c(c1C(N)=O)CCCC2)(C(=O)OCC)C(F)(F)F (centres undefined)	BoNT A protease inconclusive, Bead autofluor 20183
CCOc1cc(/C=N\NC(=O)c2ccc(C)nc2)cc([N+](=O)[O-])c1O	Bead autofluor 19947
COc1ccc(C(=O)COC(=O)C2CC3CCCC(C2)C3=O)cc1Br (centres undefined)	Bead autofluor inconclusive (no result: 3CLpro inhibitor)
O=C(O)c1ccc(-c2ccc(/C=c3/sc4nc5ccccc5n4c3=O)o2)cc1Cl	BoNT A protease 31.7, BoNT-F LC inh inconclusive, Anthrax LF inh2 132.9
O=C1NCCC/C1=N/Nc1ccc(F)cc1	none (no result: BoNT A protease, BoNT-F LC inh, Bead autofluor, Anthrax LF inh2)
Cn1nc(C(F)(F)F)c(C(=O)Nc2ccc(F)cc2F)c1Sc1ccc(Cl)cc1	none
O=C(c1cc(S(=O)(=O)N2CCOCC2)c(Cl)cc1Cl)N1CCCC1	none (no result: 3CLpro inhibitor)
Cn1cnnc1Sc1nc([N+](=O)[O-])nn1C	none
Cc1cc(Nc2ccccc2Cl)nc(-c2ccccc2O)n1	BoNT-F LC inh 36
CCCCCCC(=O)N(O)C1CC(=O)N(c2ccc(C)cc2)C1=O (centres undefined)	BoNT A protease 30
Cc1nonc1CC(=O)NC1CC(C)(C)Cc2c1cnn2-c1ccc(F)cc1 (centres undefined)	none
O=C(O)CC(NC(=O)C12CC3CC(CC(C3)C1)C2)c1ccc(F)cc1 (centres undefined)	none
CNC(=S)N1N=C(c2ccc(C)cc2)CC1c1ccc(Br)cc1 (centres undefined)	Bead autofluor 23443
CCCCOc1ccc(S(=O)(=O)Nc2ccc(NC(C)=O)cc2)cc1	Bead autofluor 21764
CCOC(=O)Cn1c(=O)sc2ccccc21	Bead autofluor 23284
COc1ccccc1N1C(C)=CC(=C(C#N)c2nc3ccccc3s2)C=C1C	BoNT A protease 57
O=C(O)/C=C\C(=O)Nc1cccc(C(=O)Nc2cccc(O)c2)c1	none
CCOc1ccc(NC(=S)NN2C(C)CCCC2C)cc1 (centres undefined)	none
OCCC1CN(Cc2cnn(-c3ccccc3Cl)c2)CCN1Cc1ccsc1 (centres undefined)	none
CCC(C(=O)Nc1cnccn1)c1ccccc1 (centres undefined)	Bead autofluor 24267
COc1ccc(-c2noc(CN(C(=O)c3cccs3)C(C)C)n2)cc1	none
O=C1C2C(c3ccccc3)C=CC(c3ccccc3)C2C(=O)N1c1ccncc1 (centres undefined)	none
CCN(CC)C(=O)c1cnn(-c2ccccc2)c1NC(=O)c1ccccc1F	Bead autofluor 20443
CCOC(=O)Nc1ccc(S(=O)(=O)Nc2nc(C)cc(C)n2)cc1	Bead autofluor 24252
COc1ccc(-c2cc(C(=O)NCc3cccnc3)no2)cc1OC	none
COc1ccc(-c2c(C(=O)O)nc3ccccc3c2C(=O)O)cc1	Bead autofluor 16308
COC(=O)C1=CN(CC2CCCO2)C=C(C(=O)OC)C1c1ccsc1 (centres undefined)	Bead autofluor 22638
CC(=O)NCCn1c(SCc2cccc([N+](=O)[O-])c2)nc2ccccc2c1=O	none
Cc1ccc(C(=O)N/C(=C\c2ccc([N+](=O)[O-])cc2)C(=O)NCCc2ccccc2)cc1	Bead autofluor 25796
Cc1cc(C)n2nc(SCCC(=O)NCCc3ccccc3)nc2n1	Bead autofluor 18555
COc1ccc(-n2nnnc2SC(C)C(=O)NCC(=O)Nc2ccc(F)c(F)c2F)cc1 (centres undefined)	none
CCn1c(CCn2ccnc2C)n[nH]c1=S	BoNT A protease inconclusive, Bead autofluor 18972
Cc1ccc(NC(=O)c2ccc(CSc3ccccn3)cc2)c(O)c1	none
COc1ccc(C2C(C#N)=C(N)Oc3c2oc(CO)cc3=O)c(OC)c1OC (centres undefined)	Bead autofluor inconclusive
Cc1ccc(/C=C2/NC(=O)N(Cc3ccccc3)C2=O)o1	none
Oc1ccccc1C=NN=Cc1c(O)ccc2ccccc12	none (no result: 3CLpro inhibitor)
CC(C)(C)c1csc(N(CCC#N)CCC#N)n1	Bead autofluor 16153
CCN(CC)S(=O)(=O)c1ccc(-c2nnco2)cc1	none
COc1ccccc1CC(=O)Nc1ccccc1O	Bead autofluor 20480
CCOC(=O)c1ccc2c(c1)nc(-c1ccccn1)n2CC	none
CCC(C)NC(=O)c1ccccc1NC(=O)c1ccc(CSc2ccc(C)cc2)cc1 (centres undefined)	Bead autofluor 17124
N#CC1=C(N)SC(N)=C(C#N)C1C1C=CCCC1 (centres undefined)	Bead autofluor 19353
CN(C)/C=N/c1ncc(C(=O)c2ccc3ccccc3c2)s1	Bead autofluor 23850
CCOC(=O)C1=C(C)OC(N)=C(C#N)C1c1ccoc1 (centres undefined)	Bead autofluor 16971
Cc1nn(C)c(C(=O)N2CCc3ccccc32)c1Cl	BoNT A protease inconclusive, Bead autofluor 21851
CC(=O)NCCn1c(SCC(=O)OCc2ccccc2)nc2ccccc2c1=O	none
COc1ccccc1CC(=O)Nc1ccc([N+](=O)[O-])cc1O	none
COc1ccccc1NC(=O)/C(C#N)=C/C=C/c1ccco1	Bead autofluor 22514
CC(=O)NCCn1c(SCc2cc(F)ccc2F)nc2ccccc2c1=O	BoNT A protease inconclusive, Bead autofluor 21737
CCOC(=O)N1CCN(C(=O)c2ccc3c(=O)n(Cc4ccccc4OC)c(=S)[nH]c3c2)CC1	Bead autofluor 16581
Nc1ccc(S(=O)(=O)Nc2cnc3ccccc3n2)cc1	none
Cc1nnc(SCc2ccc(F)cc2)s1	BoNT-F LC inh inconclusive
Cc1ccc(S(=O)(=O)NCC(=O)OC(C)C(=O)c2ccccc2)cc1 (centres undefined)	none (no result: 3CLpro inhibitor)
CNC(=O)c1cc2cc(OC)ccc2oc1=O	Bead autofluor 21752
CCOC(=O)c1sc(Nc2ccc(Br)cc2)nc1C	BoNT-F LC inh inconclusive
COc1cccc(C2NC(=O)NC(C)=C2C(=O)Nc2cc(OC)ccc2OC)c1 (centres undefined)	Bead autofluor 17900
O=C(CCc1ccc(F)c(F)c1)NC1CCCN(Cc2ccc(Cl)cc2)C1 (centres undefined)	none
CCSc1nnc(NC(=O)C(C)(C(F)(F)F)C(F)(F)F)s1	Bead autofluor 16389
Cc1cccc(CN2CCN(C(=O)Cc3ccccc3)CC2)c1	none
Cc1n(CC(O)COCc2ccccc2)c2ccccc2[n+]1C (centres undefined)	Bead autofluor 23714
CNC(=O)COC(=O)c1ccc(NS(=O)(=O)c2ccc3c(c2)OCCO3)cc1	BoNT-F LC inh 42.6

Assay outcomes (PubChem BioAssay)
